Data: PubChem BioAssay AID1159580 (chemical genetic matrix, 2015)
The whole screen tested about 5,500 compounds, of which about 2,000 (36%) were called active. Inconclusive results (about 18%) are left out. Cut-off read from the data, not from the text of the source: active = normalized growth mostly below about 0.91 (no sharp cut-off); inconclusive = no clear call, values can overlap the other calls; inactive = mostly above about 0.92. The list shows a part of the results.

Test: chemical genetic growth profiling, strain panel (AID 1159580);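 note: tested at 20 µM; growth read once vehicle control cultures reached saturation at 30 °C; 1 = growth at the plate median or of vehicle wells; lower values mean less growth of the strain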
Conditions: S. cerevisiae deletion strains, growth OD

Measured: normalized growth

CC(=O)O[C@H]1CC[C@@]2(C)C(=CCC3C2CC[C@]2(C)C(=O)CCC32)C1 (stereo partly drawn)
active: locus YAL013W, strain DEP1, hits give low values 0.775 | locus YAL021C, strain ccr4, hits give low values 0.877 | locus YAL026C, strain drs2, hits give low values 0.6 | locus YBR021W, strain FUR4, hits give low values 0.833 | locus YCL029C, strain bik1, hits give low values 0.895 | locus YDL035C, strain GPR1, hits give low values 0.686 | locus YDL074C, strain BRE1, hits give low values 0.612 | locus YDR137W, strain rgp1, hits give low values 0.568 | locus YDR162C, strain NBP2, hits give low values 0.596 | locus YDR195W, strain ref2 1.3 [resistant] | locus YDR318W, strain mcm21, hits give low values 0.844 | locus YDR392W, strain spt3, hits give low values 0.43 | locus YDR502C, strain sam2, hits give low values 0.843 | locus YER155C, strain BEM2, hits give low values 0.752 | locus YER167W, strain BCK2, hits give low values 0.892 | locus YGL086W, strain mad1, hits give low values 0.884 | locus YGL248W, strain PDE1, hits give low values 0.721 | locus YGR135W, strain pre9, hits give low values 0.884 | locus YHR030C, strain SLT2, hits give low values 0.779 | locus YHR129C, strain ARP1, hits give low values 0.788 | locus YIL066C, strain RNR3, hits give low values 0.812 | locus YJL095W, strain BCK1, hits give low values 0.433 | locus YJL164C, strain tpk1, hits give low values 0.906 | locus YLR039C, strain RIC1, hits give low values 0.403 | locus YLR262C, strain YPT6 (second series), hits give low values 0.514 | locus YLR262C, strain YPT6, hits give low values 0.413 | locus YLR320W, strain mms22, hits give low values 0.846 | locus YLR330W, strain CHS5, hits give low values 0.814 | locus YLR342W, strain FKS1 (second series), hits give low values 0.742 | locus YLR418C, strain cdc73, hits give low values 0.698 | locus YML032C, strain rad52, hits give low values 0.866 | locus YMR223W, strain ubp8, hits give low values 0.878 | locus YNL071W, strain lat1, hits give low values 0.758 | locus YNL233W, strain BNI4, hits give low values 0.724 | locus YNL298W, strain CLA4, hits give low values 0.859 | locus YNL307C, strain MCK1, hits give low values 0.516 | locus YNR052C, strain pop2, hits give low values 0.85 | locus YOL147C, strain pex11, hits give low values 0.92 | locus YOR184W, strain ser1, hits give low values 0.477 | locus YPL055C, strain LGE1, hits give low values 0.594 | locus YPL078C, strain atp4, hits give low values 0.891 | locus YPL106C, strain sse1, hits give low values 1.22 [resistant] | strain wtn01, hits give low values 0.848
inactive: locus YAL030W, strain snc1, hits give low values 1.02 | locus YBL061C, strain skt5, hits give low values 1.02 | locus YBR009C, strain hhf1, hits give low values 0.908 | locus YBR023C, strain chs3, hits give low values 0.961 | locus YBR171W, strain sec66, hits give low values 1.02 | locus YBR229C, strain ROT2, hits give low values 1 | locus YBR231C, strain swc5, hits give low values 1.04 | locus YBR279W, strain paf1, hits give low values 0.975 | locus YCL011C, strain gbp2, hits give low values 0.912 | locus YCL016C, strain dcc1, hits give low values 0.917 | locus YCL069W, strain vba3, hits give low values 0.951 | locus YCR088W, strain abp1, hits give low values 1.05 | locus YDL005C, strain med2, hits give low values 1.02 | locus YDL040C, strain nat1, hits give low values 1.03 | locus YDL101C, strain DUN1, hits give low values 0.981 | locus YDL185W, strain tfp1, hits give low values 1.01 | locus YDL192W, strain arf1, hits give low values 1.01 | locus YDR001C, strain nth1, hits give low values 1.04 | locus YDR069C, strain doa4, hits give low values 1.02 | locus YDR101C, strain arx1, hits give low values 0.932 | locus YDR159W, strain sac3, hits give low values 1.01 | locus YDR297W, strain sur2, hits give low values 0.99 | locus YDR334W, strain swr1, hits give low values 1.06 | locus YDR335W, strain msn5, hits give low values 0.937 | locus YDR388W, hits give low values 1.02 | locus YEL003W, strain gim4, hits give low values 0.942 | locus YEL037C, strain rad23, hits give low values 0.994 | locus YEL061C, strain CIN8 (second series), hits give low values 1.02 | locus YEL061C, strain CIN8, hits give low values 0.928 | locus YER015W, strain faa2, hits give low values 0.948 | locus YER016W, strain bim1, hits give low values 1.02 | locus YER110C, hits give low values 1.03 | locus YER111C, strain swi4, hits give low values 1.03 | locus YER155C, strain BEM2 (second series), hits give low values 0.991 | locus YFR010W, strain ubp6, hits give low values 0.96 | locus YGL078C, strain dbp3, hits give low values 0.979 | locus YGL167C, strain pmr1, hits give low values 1.02 | locus YGL173C, strain kem1, hits give low values 1 | locus YGL227W, strain vid30, hits give low values 1.04 | locus YGL240W, strain doc1, hits give low values 1.02 | locus YGL253W, strain hxk2, hits give low values 0.939 | locus YGR229C, strain SMI1, hits give low values 0.813 | locus YGR252W, strain gcn5, hits give low values 0.81 | locus YHR013C, strain ard1, hits give low values 0.966 | locus YHR027C, strain rpn1, hits give low values 1.02 | locus YHR079C, strain IRE1 (second series), hits give low values 0.962 | locus YHR094C, strain hxt1, hits give low values 1.04 | locus YHR142W, strain chs7, hits give low values 0.877 | locus YHR200W, strain rpn10, hits give low values 0.961 | locus YIL073C, strain SPO22, hits give low values 0.679 | locus YIL125W, strain kgd1, hits give low values 1 | locus YIR030C, strain dcg1, hits give low values 1.02 | locus YJL092W, strain hpr5, hits give low values 1 | locus YJL095W, strain BCK1 (second series), hits give low values 1.01 | locus YJL115W, strain asf1, hits give low values 1.05 | locus YJL129C, strain trk1, hits give low values 0.939 | locus YJL134W, strain LCB3, hits give low values 1.02 | locus YJL154C, strain vps35, hits give low values 1.03 | locus YJL166W, strain qcr8, hits give low values 0.903 | locus YJL168C, strain set2, hits give low values 1.02 | locus YJL187C, strain SWE1 (second series), hits give low values 0.887 | locus YJR043C, strain POL32, hits give low values 0.857 | locus YJR075W, strain HOC1, hits give low values 0.887 | locus YKL009W, strain mrt4, hits give low values 0.938 | locus YKL068W, hits give low values 1.03 | locus YKL085W, strain MDH1 (second series), hits give low values 0.964 | locus YKL085W, strain MDH1, hits give low values 0.964 | locus YKL160W, strain elf1, hits give low values 0.906 | locus YKL190W, strain CNB1, hits give low values 0.945 | locus YKR001C, strain vps1, hits give low values 0.961 | locus YKR026C, strain gcn3, hits give low values 1.05 | locus YKR091W, strain srl3, hits give low values 1.03 | locus YLL001W, strain dnm1, hits give low values 0.918 | locus YLL026W, hits give low values 1.02 | locus YLL041C, strain sdh2, hits give low values 1.03 | locus YLR027C, strain aat2, hits give low values 0.954 | locus YLR058C, strain SHM2, hits give low values 0.892 | locus YLR102C, strain apc9, hits give low values 1.04 | locus YLR221C, strain rsa3, hits give low values 0.966 | locus YLR258W, strain gsy2, hits give low values 0.952 | locus YLR268W, strain sec22, hits give low values 0.887 | locus YLR342W, strain FKS1, hits give low values 0.976 | locus YLR357W, strain rsc2, hits give low values 1.1 | locus YLR370C, strain arc18, hits give low values 1.01 | locus YLR371W, strain rom2, hits give low values 1.02 | locus YLR384C, strain iki3, hits give low values 1.03 | locus YML016C, strain PPZ1, hits give low values 0.947 | locus YML120C, strain ndi1, hits give low values 0.928 | locus YML124C, strain tub3, hits give low values 1.03 | locus YMR058W, strain fet3, hits give low values 0.988 | locus YMR078C, strain ctf18, hits give low values 1.01 | locus YMR125W, strain sto1, hits give low values 1.05 | locus YMR129W, hits give low values 1.03 | locus YMR205C, strain PFK2, hits give low values 0.876 | locus YMR231W, strain pep5, hits give low values 1.01 | locus YMR263W, strain SAP30, hits give low values 0.943 | locus YMR307W, strain GAS1, hits give low values 0.865 | locus YNL067W, strain RPL9B, hits give low values 0.887 | locus YNL209W, strain ssb2, hits give low values 0.942 | locus YNL248C, strain rpa49, hits give low values 0.98 | locus YNL250W, strain rad50, hits give low values 0.914 | locus YNL271C, strain bni1, hits give low values 0.965 | locus YNL322C, strain KRE1 (second series), hits give low values 1.04 | locus YNR049C, strain mso1, hits give low values 1.04 | locus YOL012C, strain htz1 1.72 | locus YOR001W, strain rrp6, hits give low values 0.969 | locus YOR061W, strain CKA2, hits give low values 0.89 | locus YOR069W, strain VPS5, hits give low values 0.988 | locus YOR070C, strain gyp1, hits give low values 0.937 | locus YOR080W, strain dia2, hits give low values 1 | locus YOR083W, strain WHI5, hits give low values 0.903 | locus YOR106W, strain vam3, hits give low values 0.883 | locus YOR136W, strain idh2, hits give low values 0.95 | locus YOR144C, strain elg1, hits give low values 0.989 | locus YOR265W, strain rbl2, hits give low values 0.973 | locus YOR270C, strain vph1, hits give low values 1.05 | locus YOR290C, strain snf2, hits give low values 0.881 | locus YOR316C, strain cot1, hits give low values 1.02 | locus YPL051W, strain arl3, hits give low values 0.953 | locus YPL240C, strain hsp82, hits give low values 0.983 | locus YPL241C, strain CIN2, hits give low values 1 | locus YPR119W, strain clb2, hits give low values 1.04 | locus YPR141C, strain kar3, hits give low values 1.04 | locus YPR163C, strain tif3, hits give low values 0.941 | locus YPR167C, strain met16, hits give low values 0.97
